# Results published in PubChem BioAssay.
# Activity calls are given as the source filed them. Unless noted, no rule for the calls is given here.
# Key:
# [1] = resazurin metabolic signal in HepG2 cells – cell-based, resazurin fluorescence, 24 h, PK04 Diversity Set, profiling panel (AID 1172); conditions: HepG2 viability, higher = more signal; also: test concentration not given here
# [2] = budding yeast growth changes without added modifier – OD600, strain BY4716, 24 h, basal condition, primary screen (AID 1173); conditions: S. cerevisiae BY4716 growth, OD600, 24 h; higher = more signal, called active from +8 up or from −8 down
# [3] = viability profiling in MM1S myeloma cells – cell-based, resazurin fluorescence, basal, 24 h, PK04 Diversity Set, profiling panel (AID 1174); conditions: higher = more signal, called active from +8 up or from −8 down;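 also: MM1S multiple myeloma cell line; test concentration not given here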
# [4] = molecular target: Dihydroorotate dehydrogenase (quinone), mitochondrial (Plasmodium falciparum (isolate 3D7)) (UniProt Q08210); test: inhibition of P. falciparum DHODH – biochemical, C-terminal His tag, absorbance 600 nm, primary screen (AID 1175); conditions: PfDHODH enzyme, DCIP absorbance 600 nm; higher = more signal, called active from +8 up or from −8 down;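 also: recombinant parasite enzyme with a five histidine tag at its C terminus; test concentration not given here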
# Chain of Dihydroorotate dehydrogenase (quinone), mitochondrial (Plasmodium falciparum (isolate 3D7)) (Q08210 whole entry, looked up): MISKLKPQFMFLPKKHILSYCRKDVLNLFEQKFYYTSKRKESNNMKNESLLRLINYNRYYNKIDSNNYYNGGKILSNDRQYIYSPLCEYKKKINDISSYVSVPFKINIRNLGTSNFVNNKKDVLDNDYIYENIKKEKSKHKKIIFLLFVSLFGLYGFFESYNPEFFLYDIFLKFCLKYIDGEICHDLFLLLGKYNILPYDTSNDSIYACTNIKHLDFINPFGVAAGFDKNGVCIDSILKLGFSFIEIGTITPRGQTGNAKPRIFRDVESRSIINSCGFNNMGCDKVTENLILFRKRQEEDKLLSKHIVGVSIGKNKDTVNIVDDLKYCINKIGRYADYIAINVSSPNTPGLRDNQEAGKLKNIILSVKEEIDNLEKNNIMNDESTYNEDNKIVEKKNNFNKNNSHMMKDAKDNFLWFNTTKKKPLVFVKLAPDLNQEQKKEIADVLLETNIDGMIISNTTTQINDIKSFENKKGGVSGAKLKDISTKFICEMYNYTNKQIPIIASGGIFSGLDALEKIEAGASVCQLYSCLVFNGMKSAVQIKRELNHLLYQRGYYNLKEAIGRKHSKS
# [5] = inhibition of PAO1 biofilm formation – strain PAO1, LB-PBS medium, absorbance 600 nm, primary screen (AID 1176); also: test concentration not given here; conditions: P. aeruginosa PAO1 growth/biofilm, A600, 12 h; higher = more signal
# [6] = growth modulation of vineyard yeast isolate – strain RM11-1a, OD600, basal, 24 h, primary screen (AID 1177);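 also: cultures grown under basal conditions with no added stressor; test concentration not given here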; conditions: S. cerevisiae RM11-1a growth, OD600, 24 h; higher = more signal, called active from +8 up or from −8 down
# [7] = growth of efflux-deficient E. coli DRC39 – strain DRC39, OD650, 24 h, E. coli filamentation inducers, primary screen (AID 1178);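 also: growth measured as culture turbidity by optical density at 650 nm; test concentration not given here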; conditions: E. coli DRC39 acrAB, higher = more signal, called active from +8 up or from −8 down
# [8] = growth of efflux-deficient E. coli DRC39 – strain DRC39, OD650, 48 h, E. coli filamentation inducers, primary screen (AID 1179);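 also: screen aims at cell division blockers that make cells filament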; conditions: E. coli DRC39 delta-acrAB growth, higher = more signal, called active from +8 up or from −8 down
# [9] = viability profiling in RPMI8226 myeloma cells – cell-based, resazurin fluorescence, basal, 24 h, PK04 Diversity Set, profiling panel (AID 1180); conditions: higher = more signal;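 also: RPMI8826 multiple myeloma cell line at 5000 cells per well; test concentration not given here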
# [10] = molecular target: E3 ubiquitin-protein ligase XIAP (Homo sapiens) (UniProt P98170); test: small molecules binding XIAP protein – biophysical, small-molecule microarray, fluorescence 635 nm, primary screen (AID 1181); conditions: higher = more signal;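 also: score merges 667 nm emission and signal to noise over triplicate slides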
# Chain of E3 ubiquitin-protein ligase XIAP (Homo sapiens) (P98170 whole entry, looked up): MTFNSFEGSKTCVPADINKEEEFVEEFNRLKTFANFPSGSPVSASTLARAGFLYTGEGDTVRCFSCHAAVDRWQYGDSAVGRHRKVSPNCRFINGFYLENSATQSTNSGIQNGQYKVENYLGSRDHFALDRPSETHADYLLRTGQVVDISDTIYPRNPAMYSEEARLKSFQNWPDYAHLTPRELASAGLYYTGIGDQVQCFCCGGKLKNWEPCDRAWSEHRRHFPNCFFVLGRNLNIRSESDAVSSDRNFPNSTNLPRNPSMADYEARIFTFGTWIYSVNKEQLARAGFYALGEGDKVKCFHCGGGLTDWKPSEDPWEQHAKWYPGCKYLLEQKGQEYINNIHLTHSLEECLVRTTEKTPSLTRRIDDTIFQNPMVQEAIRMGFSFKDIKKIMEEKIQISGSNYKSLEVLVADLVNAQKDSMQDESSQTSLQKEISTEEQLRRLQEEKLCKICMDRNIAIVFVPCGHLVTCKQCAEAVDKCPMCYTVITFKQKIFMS
SMILES,z-score [1],z-score [2],z-score [3],composite z-score [4],z-score [5],z-score [6],z-score [7],z-score [8],z-score [9],composite z-score [10]
COC(=O)CC=C[C@@H](C)[C@@H](C=NO[C@@H](C)c1cn([C@H](CO)Cc2ccccc2)nn1)OC,-0.849,-0.966 (inactive),0.104 (inactive),-0.842 (inactive),-0.418 (inactive),-2.71 (inactive),0.24 (inactive),-0.913 (inactive),-0.514,-0.139
COC(=O)CC=C[C@@H](C)[C@@H](C=NO[C@H](C)c1cn([C@@H]2COC[C@H]2O)nn1)NS(=O)(=O)c1ccc(C)cc1,-1.37,-0.335 (inactive),-1.34 (inactive),-0.753 (inactive),0.301 (inactive),0.278 (inactive),0.524 (inactive),1.29 (inactive),-0.687,-0.267
COc1cccc([C@H]2Oc3ccc(OC)cc3C(=NO[C@@H]3O[C@H](COC(C)=O)[C@@H](OC(C)=O)[C@H](OC(C)=O)[C@H]3OC(C)=O)[C@@H]2O)c1,-0.34,0.387 (inactive),-0.726 (inactive),-0.582 (inactive),0.347 (inactive),-1.02 (inactive),0.416 (inactive),-0.716 (inactive),-0.158,0.02
O=C(NN=C1C[C@@H](O)[C@@H](O)[C@@H]2[C@@H]3C(=O)N(C4CCCCC4)C(=O)[C@@H]3CC[C@H]12)OCc1ccccc1,-0.383,0.112 (inactive),-0.531 (inactive),-0.135 (inactive),0.307 (inactive),-0.182 (inactive),0.061 (inactive),-0.0133 (inactive),-0.901,0.0942
CC(=O)OC[C@H]1O[C@H](CCON=C2[C@H]3CCn4c(=O)n(-c5ccccc5)c(=O)n4[C@H]3[C@H](O)[C@@H]3O[C@H]23)C=C[C@@H]1OC(C)=O,-0.609,0.0957 (inactive),-3.19 (inactive),0.33 (inactive),-0.95 (inactive),0.393 (inactive),0.785 (inactive),1.17 (inactive),-0.759,-0.148
CCOC(=O)C1=NO[C@]2(C=C(Br)C3(OCCCO3)[C@H]3O[C@H]32)C1,-0.706,-0.175 (inactive),-0.734 (inactive),-0.671 (inactive),-0.646 (inactive),-0.847 (inactive),0.336 (inactive),0.645 (inactive),-0.549,0.201
COc1cccc([C@H]2Oc3ccc(OC)cc3C(=NOC[C@@H](C)[C@H](OCc3ccccc3)C(C)C)[C@@H]2O)c1,-0.214,0.635 (inactive),-0.0524 (inactive),-0.212 (inactive),0.347 (inactive),0.846 (inactive),0.221 (inactive),-1.18 (inactive),0.0541,0.0015
COC(=O)[C@@H]1CC[C@H](C)[C@@H](c2ccc(C)cc2)N1C(=O)c1ccc(C=NOCC[C@@H]2C=C[C@H](OC(C)=O)[C@@H](COC(C)=O)O2)cc1,-0.574,1.76 (inactive),-0.761 (inactive),1.16 (inactive),0.888 (inactive),1.98 (inactive),0.667 (inactive),-0.62 (inactive),-0.337,-0.291
CC(C)=NOC[C@@H](C)[C@H](OCc1ccccc1)C(C)C,-0.593,0.201 (inactive),-0.572 (inactive),0.444 (inactive),-0.115 (inactive),0.536 (inactive),-0.161 (inactive),-0.339 (inactive),0.887,0.0077
Cc1ccc(S(=O)(=O)N[C@@H]2COC(=O)[C@@H](C)COC(=O)CC=C[C@H]2C)cc1,0.0896,0.426 (inactive),0.258 (inactive),0.264 (inactive),-0.413 (inactive),1.02 (inactive),0.155 (inactive),-0.73 (inactive),-0.0722,0.214
COC(=O)[C@H](C)NC(=O)CCC1CC(OC(=O)NCc2ccc3c(c2)OCO3)CC2(CCCC(COC(=O)NCC(c3ccccc3)c3ccccc3)O2)O1 (stereo not given in full),0.0245,-1.23 (inactive),0.177 (inactive),-2.67 (inactive),-0.895 (inactive),0.0477 (inactive),-0.341 (inactive),0.532 (inactive),-0.0511,-0.0734
CSCC[C@@H]1NC(=O)CC=C[C@@H](C)COC(=O)[C@@H](C)COC1=O,0.414,-0.739 (inactive),0.574 (inactive),0.0037 (inactive),-0.708 (inactive),-0.24 (inactive),0.422 (inactive),-0.962 (inactive),0.249,-0.0525
COc1cccc([C@H]2Oc3ccc(OC)cc3C(=NO[C@H](C)c3cn([C@H](CO)Cc4ccccc4)nn3)[C@@H]2O)c1,-0.26,0.723 (inactive),-0.328 (inactive),-0.755 (inactive),0.417 (inactive),-1.11 (inactive),0.753 (inactive),0.571 (inactive),0.249,-0.278
COC(=O)CC=C[C@@H](C)[C@@H](C=NOCC[C@@H]1C=C[C@H](OC(C)=O)[C@@H](COC(C)=O)O1)NS(=O)(=O)c1ccc(C)cc1,-0.564,0.705 (inactive),-0.602 (inactive),0.33 (inactive),0.453 (inactive),0.193 (inactive),0.336 (inactive),0.402 (inactive),-0.393,0.0374
O=C1CCCC=C1C(O)CCCCBr (stereo not given),-1.4,-17.6 (active),-8.08 (active),-1.39 (inactive),1.43 (inactive),-2.66 (inactive),0.48 (inactive),0.557 (inactive),-4.3,-0.193
CCOC(=O)C1=NO[C@@]2(C=C(Br)C3(OCCCO3)[C@H]3O[C@H]32)C1,-0.68,-0.303 (inactive),-0.227 (inactive),0.552 (inactive),0.356 (inactive),0.227 (inactive),0.58 (inactive),0.643 (inactive),-0.249,0.0657
COc1cccc([C@H]2Oc3ccc(OC)cc3C(=NOC[C@@H](O)[C@H]3O[C@@H]4OC(C)(C)O[C@@H]4[C@H]3O)[C@@H]2O)c1,-0.791,-6.98 (inactive),-1.21 (inactive),0.474 (inactive),0.56 (inactive),-0.0039 (inactive),-0.218 (inactive),0.0308 (inactive),-0.687,0.0865
